What all share (experiment): NCI-60 one-dose screen, 48 h (100 = growth as untreated, 0 = no growth, -100 = all killed)
Assay [1] relates to SK-MEL-2 melanoma. Conditions: 10 µM unless noted.
The test system of assay [2] is EKVX NSCLC. As to conditions: 10 µM unless noted.
In assay [3] the test system is SN12C renal. Conditions: 10 µM unless noted.
Assay [4] has as its system UO-31 renal. Conditions: 10 µM unless noted.
In assay [5] the test system is TK-10 renal. As to conditions: 10 µM unless noted.
In assay [6] the test system is ACHN renal. As to conditions: 10 µM unless noted.
Assay [7] concerns CAKI-1 renal. Conditions: 10 µM unless noted.
In assay [8] the test system is A498 renal. Conditions: 10 µM unless noted.
Assay [9] relates to CCRF-CEM leukemia. Conditions: 10 µM unless noted.
The subject of assay [10] is MOLT-4 leukemia. Conditions: 10 µM unless noted.
The test system of assay [11] is SR leukemia. As to conditions: 10 µM unless noted.
Assay [12] concerns RPMI-8226 leukemia. Conditions: 10 µM unless noted.
Assay [13] relates to OVCAR-8 ovarian. As to conditions: 10 µM unless noted.
The subject of assay [14] is OVCAR-5 ovarian. Conditions: 10 µM unless noted.
Assay [15] concerns OVCAR-4 ovarian. Conditions: 10 µM.
The subject of assay [16] is SK-OV-3 ovarian. As to conditions: 10 µM unless noted.
For assay [17], the system named is IGROV1 ovarian. Conditions: 10 µM unless noted.
Assay [18] relates to HS 578T breast. As to conditions: 10 µM unless noted.
Assay [19] has as its system NCI/ADR-RES ovarian. Conditions: 10 µM unless noted.
The test system of assay [20] is OVCAR-3 ovarian. Conditions: 10 µM unless noted.

This is part of a sample that, as a whole, favours compounds with a hit. Of some 83,000 tested, about 20% had one in any assay.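 Interpretation: 100, growth as untreated; towards 0, rising growth inhibition; 0, no net growth; 0 to -100, cell death. Compounds scoring below 10 were considered active.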 A number with no mark means an inactive call. Activity calls are given as the source filed them.

In the case of `CCOc1ccccc1/C=N\Nc1ccc(S(=O)(=O)c2ccc(N/N=C/c3ccccc3OCC)cc2)cc1`, the growth in [1] was 103%; in [2], 90.7%; in assay [3], 93.5%; in assay [4], 66.5%; in assay [5] it was 126%; in [6], 88.7%. Besides, the growth in assay [7] is 67.2%; in assay [8], 113%; in assay [9] it was 94.7%; in [10], 80.8%; in [11] it was 94.8%; in assay [12] it was 81.3%. The growth in assay [13] is 93.1%; in assay [14] it was 95%; in assay [15] it was 96.6%; in assay [16] it was 87.6%; in assay [17], 76%; in assay [18], -24.9% (active). Moreover, the growth in assay [19] was 92.8%.
With `N#C/C(=C(/O)CCCO)c1nc2ccccc2c(=O)[nH]1`, the growth is 87.7% in assay [1]; 108% in [2]; 100% in assay [3]; 106% in [4]; 110% in [5]; 106% in assay [6]. The growth in assay [7] is 149%; in assay [8], 124%; in assay [9], 97.8%; in assay [10], 105%; in assay [11], 90.9%; in assay [12] it was 91.1%. The growth in assay [13] was 107%; in assay [14], 92.5%; in assay [15], 104%; in [16], 105%; in assay [17] it was 109%; in assay [18], 102%. Besides, in [19], the growth was 95%.
Regarding `Ic1ccc2[nH]cc(SSc3c[nH]c4ccc(I)cc34)c2c1`, the growth was 74% in [1]; 23.5% in assay [2]; 42.1% in assay [3]; 36.6% in assay [4]; -13.3% (active) in [5]; 16.5% in assay [6]. In addition, the growth in assay [7] is -6.92% (active); in assay [8], 40.7%; in assay [9], 8.16% (active); in assay [10], 13.2%; in [11] it was 13.8%; in assay [12], 3.93% (active). For the same compound, the growth in assay [13] is 32.6%; in assay [14], 42.7%; in assay [15] it was 25.3%; in assay [16], -20.1% (active); in assay [20], -9.35% (active); in assay [18], 65.7%. Further, the growth in assay [19] was 7.06% (active).
Regarding `CC[C@]1(O)CC2CN(CCc3c([nH]c4ccccc34)[C@@](C(=O)OC)(c3cc4c(cc3OC)N(C=O)[C@H]3[C@@](O)(C(=O)OC)[C@H](OC(C)=O)[C@]5(CC)C=CCN6CC[C@]43[C@@H]65)C2)C1` (stereo partly drawn), the growth in [1] is 18.8%; in assay [2], 47.4%; in assay [3] it was 26.6%; in assay [4], 56.3%; in [5] it was 74.2%; in assay [6], 34.4%. The growth is 48.9% in assay [7]; -17.9% (active) in assay [8]; 2.51% (active) in assay [9]; 21.6% in assay [10]; 13% in [11]; 18.7% in [12]. In addition, the growth was 13.2% in [13]; 32.2% in assay [14]; 43% in assay [15]; 4.03% (active) in assay [16]; 39.4% in assay [17]; -49.2% (active) in assay [20]. Further, the growth in assay [19] is 11.3%.
As to `COc1cc(C(=O)/C=C/c2c(-c3ccc(F)cc3)nc3sccn23)cc(OC)c1OC`, the growth in assay [1] was 10.1%; in assay [2], 49.9%; in [3], 64.6%; in assay [4], 22.1%; in assay [5], 36.5%; in assay [6], 28.3%. The growth in assay [7] is 15.1%; in assay [8] it was 48.8%; in assay [9], -41.9% (active); in [10], 39.2%; in assay [11] it was 26%; in assay [12], -44.2% (active). The growth in assay [13] was 34.8%; in [14] it was 88%; in assay [15], 25.7%; in assay [16] it was 47.4%; in assay [20], 4.69% (active); in assay [18], 46.1%. Further, in [19], the growth was 10.4%.
As for `Cc1ccc(S(=O)(=O)n2cc(C(=O)C(=O)N3CCCCC3)c3ccccc32)cc1`, the growth in [1] is 90.6%; in assay [2], 74.8%; in [3], 85.3%; in assay [4] it was 53.6%; in assay [5], 103%; in assay [6] it was 65.6%. The growth in [7] was 58.9%; in assay [8], 90.8%; in assay [9], 74.9%; in [10], 86.9%; in [11], 57.6%; in [12], 45.9%. The growth was 91.9% in assay [13]; 76.3% in assay [14]; 49.9% in assay [15]; 92% in assay [16]; 71.9% in [17]; 77% in assay [20]. Also, in assay [19], the growth was 73.8%.
With `O=C1CC(c2ccccc2)Cc2nc3ccc(Br)cc3cc21` (stereo not drawn), the growth in [1] is 45.2%; in assay [2], 36.3%; in [3] it was 32.2%; in assay [4], 41.4%; in [5], 73.4%; in [6] it was 34.3%. Further, the growth was 30.7% in assay [7]; -12.4% (active) in [8]; 8.51% (active) in assay [9]; 10.5% in assay [10]; 13.1% in assay [11]; 50% in [12]. Further, the growth is 24.1% in assay [13]; 27.2% in [14]; 47% in [15]; 47.6% in assay [16]; 22% in assay [17]; -28.4% (active) in assay [20]. Further, the growth in assay [19] is 17.1%.

The values above are taken from PubChem BioAssay (NCI).
